# ± gives the standard deviation.
# Experiments:
# Test in all cases: peptide microarray binding signal (635 nm), min-max normalized on array (fraction of array maximum); higher = stronger binding
# [1] = molecular target: T1, HaloTag-ATRX ADD domain (163-292)
# T1 chain: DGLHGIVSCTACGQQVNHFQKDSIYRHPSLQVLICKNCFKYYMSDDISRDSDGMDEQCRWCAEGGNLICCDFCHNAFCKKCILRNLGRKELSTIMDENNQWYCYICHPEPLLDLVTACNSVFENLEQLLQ
# How it was run: (§1)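 Arrays carried histone 13-mer peptide–cellulose conjugates printed in triplicate on nitrocellulose alongside a Cy3 tracer. After overnight blocking at 4°C, they were incubated for 1 h at 4°C with biotin-labelled HaloTag reader fusions (10 nM to 1 μM) plus streptavidin-Alexa Fluor 647, or with rabbit histone antibodies (1:10,000 to 1:2,000) plus anti-rabbit Alexa 647. Scanning on an Axon GenePix 4000B used 635 nm for signal and 532 nm for misprints. The binding signal reported is each triplicate's mean spot intensity after per-library min-max scaling.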
# [2] = molecular target: HaloTag-ING2 PHD (mouse Ing2 200-280)
# How it was run: as §1
# [3] = molecular target: anti-H3K4me3 antibody ab8580
# How it was run: as §1
# [4] = molecular target: anti-H3K9me3 antibody ab8898
# How it was run: as §1
# [5] = peptide region: H3 20-32, binder concentration: 1:2,000 dilution
# [6] = peptide region: H3 20-32, binder concentration: 1:10,000 dilution
# [7] = peptide region: H3 20-32, peptide modifications: H3K23me1 H3K27me2, binder concentration: 1:2,000 dilution
# [8] = peptide region: H3 20-32, peptide modifications: H3K23me1 H3K27me2, binder concentration: 1:10,000 dilution
# [9] = peptide region: H3 11-23, peptide modifications: H3R17me2s H3K18me2, binder concentration: 1:2,000 dilution
# [10] = peptide region: H3 11-23, peptide modifications: H3R17me2s H3K18me2, binder concentration: 1:10,000 dilution
# [11] = peptide region: H3 11-23, peptide modifications: H3R17me2s H3K18me1, binder concentration: 1:2,000 dilution
# [12] = peptide region: H3 11-23, peptide modifications: H3R17me2s H3K18me1, binder concentration: 1:10,000 dilution
# [13] = peptide region: H3 20-32, peptide modifications: H3K23ac H3K27me1, binder concentration: 1:2,000 dilution
# [14] = peptide region: H3 20-32, peptide modifications: H3K23ac H3K27me1, binder concentration: 1:10,000 dilution
binder,measurement,setting,value
LATKAARKSAPAT [H3 20-32 L A T K A A R K S A P A T],peptide microarray binding signal,"[1]; peptide region: H3 20-32, binder concentration: 50 nM",0.00505 ± 0.00047
same,peptide microarray binding signal,"[1]; peptide region: H3 20-32, binder concentration: 500 nM",0.00533 ± 9e-05
same,peptide microarray binding signal,"[2]; peptide region: H3 20-32, binder concentration: 10 nM",0.00806 ± 9.3e-05
same,peptide microarray binding signal,"[2]; peptide region: H3 20-32, binder concentration: 100 nM",0.0106 ± 0.00016
same,peptide microarray binding signal,[3]; [5],0.00249 ± 7e-05
same,peptide microarray binding signal,[3]; [6],0.00262 ± 4e-05
same,peptide microarray binding signal,[4]; [5],0.000982 ± 2.1e-05
same,peptide microarray binding signal,[4]; [6],0.00167
LATKAARKSAPAT [H3 20-32 L A T Kme A A R Kme2 S A P A T],peptide microarray binding signal,"[1]; peptide region: H3 20-32, peptide modifications: H3K23me1 H3K27me2, binder concentration: 50 nM",0.00395 ± 5.6e-05
same,peptide microarray binding signal,"[1]; peptide region: H3 20-32, peptide modifications: H3K23me1 H3K27me2, binder concentration: 500 nM",0.002619 ± 2.1e-05
same,peptide microarray binding signal,"[2]; peptide region: H3 20-32, peptide modifications: H3K23me1 H3K27me2, binder concentration: 10 nM",0.00537 ± 9.5e-05
same,peptide microarray binding signal,"[2]; peptide region: H3 20-32, peptide modifications: H3K23me1 H3K27me2, binder concentration: 100 nM",0.00539 ± 7.3e-05
same,peptide microarray binding signal,[3]; [7],0.00217 ± 0.00021
same,peptide microarray binding signal,[3]; [8],0.00331 ± 4.7e-05
same,peptide microarray binding signal,[4]; [7],0.0018 ± 6.4e-05
same,peptide microarray binding signal,[4]; [8],0.00161 ± 3.1e-05
TGGKAPRKQLATK [H3 11-23 T G G K A P Rme2s Kme2 Q L A T K],peptide microarray binding signal,"[1]; peptide region: H3 11-23, peptide modifications: H3R17me2s H3K18me2, binder concentration: 50 nM",0.00549 ± 0.0002
same,peptide microarray binding signal,"[1]; peptide region: H3 11-23, peptide modifications: H3R17me2s H3K18me2, binder concentration: 500 nM",0.0107 ± 0.00094
same,peptide microarray binding signal,"[2]; peptide region: H3 11-23, peptide modifications: H3R17me2s H3K18me2, binder concentration: 10 nM",0.0163 ± 0.0016
same,peptide microarray binding signal,"[2]; peptide region: H3 11-23, peptide modifications: H3R17me2s H3K18me2, binder concentration: 100 nM",0.0188 ± 0.0013
same,peptide microarray binding signal,[3]; [9],0.02 ± 0.0013
same,peptide microarray binding signal,[3]; [10],0.0106 ± 0.0017
same,peptide microarray binding signal,[4]; [9],0.00296 ± 0.00028
same,peptide microarray binding signal,[4]; [10],0.00259 ± 6.1e-05
TGGKAPRKQLATK [H3 11-23 T G G K A P Rme2s Kme Q L A T K],peptide microarray binding signal,"[1]; peptide region: H3 11-23, peptide modifications: H3R17me2s H3K18me1, binder concentration: 50 nM",0.00755 ± 0.00027
same,peptide microarray binding signal,"[1]; peptide region: H3 11-23, peptide modifications: H3R17me2s H3K18me1, binder concentration: 500 nM",0.00986 ± 0.00028
same,peptide microarray binding signal,"[2]; peptide region: H3 11-23, peptide modifications: H3R17me2s H3K18me1, binder concentration: 10 nM",0.0187 ± 0.00059
same,peptide microarray binding signal,"[2]; peptide region: H3 11-23, peptide modifications: H3R17me2s H3K18me1, binder concentration: 100 nM",0.0288 ± 0.002
same,peptide microarray binding signal,[3]; [11],0.0153 ± 0.0029
same,peptide microarray binding signal,[3]; [12],0.0127 ± 0.0012
same,peptide microarray binding signal,[4]; [11],0.00368 ± 0.00012
same,peptide microarray binding signal,[4]; [12],0.00254 ± 3.9e-05
LATKAARKSAPAT [H3 20-32 L A T Kac A A R Kme S A P A T],peptide microarray binding signal,"[1]; peptide region: H3 20-32, peptide modifications: H3K23ac H3K27me1, binder concentration: 50 nM",0.0068 ± 0.00024
same,peptide microarray binding signal,"[1]; peptide region: H3 20-32, peptide modifications: H3K23ac H3K27me1, binder concentration: 500 nM",0.0141 ± 0.0013
same,peptide microarray binding signal,"[2]; peptide region: H3 20-32, peptide modifications: H3K23ac H3K27me1, binder concentration: 10 nM",0.0291 ± 0.00095
same,peptide microarray binding signal,"[2]; peptide region: H3 20-32, peptide modifications: H3K23ac H3K27me1, binder concentration: 100 nM",0.0373 ± 0.0027
same,peptide microarray binding signal,[3]; [13],0.0154 ± 0.0014
same,peptide microarray binding signal,[3]; [14],0.0175 ± 0.003
same,peptide microarray binding signal,[4]; [13],0.00459 ± 0.00035
same,peptide microarray binding signal,[4]; [14],0.00513 ± 0.00045
